This is a sample that favours compounds with a hit; in the whole collection about 6.5% have one here.
HT1080NT lethal – qHTS for induction of synthetic lethality in tumor cells producing 2HG: qHTS for the HT-1080-NT fibrosarcoma cell line. HT-1080-NT fibrosarcoma viability, CellTiter-Glo ATP luminescence, 48 h. Potency, µM (highest dose often 46.1 µM), inactives show top-dose activity, negative = less viability, usual class: cytotoxic. AID 686970, 2013. 1.6% of 360,000 active;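 note: NT is the 2HG producing partner of a matched IDH1 knockdown line; potency is the fitted concentration of half-maximal effect; 0% = DMSO-treated cells and -100% = media-only wells without cells; nearly all actives have a fitted effect of over 55% in size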
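A 48-hour cytotoxicity screen used HT-1080-NT cells plated 2 hours before compound delivery. ATP-based CellTiter-Glo luminescence measured viability, normalized to DMSO and no-cell controls.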
HepG2 tox – qHTS for Inhibitors of TGF-b: Cytotox Counterscreen. 0.76% of 410,000 active. Potency, µM (highest dose often 46.1 µM), without a hit: at the top dose activity change, negative = cytotoxicity, most hits filed as cytotoxic. HepG2 CAGA-GFP viability, ATP luminescence, 18 h; note: potency is the fitted concentration of half-maximal effect
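HepG2 CAGA-GFP cells (1000/well, DMEM with 1% FBS) received compound, then TGF-beta at 500 pg/mL final, and were incubated 18 hours at 37 degrees C. Viability was read by CellTiter-Glo luminescence. Media-only wells were set as complete cell-killing and DMSO as no toxicity.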
Giardia killer – Small Molecules that selectively kill Giardia lamblia: qHTS. AID 540267, 2011. Giardia lamblia trophozoite viability. activity change, % at 7.66 µM, hits read low. 0.15% of 340,000 active; in the data active = activity change below about -80%; inconclusive = between about -30% and that limit;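 note: parasites exposed to compound for two days anaerobically before the ATP read; % is set by controls: 0 for no effect and ±100 for the full control effect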
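Luminescence from cellular ATP indicates surviving trophozoites (100 cells/well) following 48 hrs anaerobic compound treatment at 37 deg C; signal develops 15-30 min at room temperature.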
HT1080 IDH1KD tx – qHTS for induction of synthetic lethality in tumor cells producing 2HG: qHTS for the HT-1080-IDH1KD cell line; HT-1080 IDH1 knockdown viability, ATP luminescence, 48 h; Potency, µM (highest dose often 46.1 µM), for the others: top-dose activity, negative = toxicity, most hits filed as cytotoxic; 2% of 360,000 active; AID 686971, 2013;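 note: potency is the fitted concentration of half-maximal effect; 0% = DMSO wells and -100% = cell-free medium wells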
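Using the IDH1-knockdown HT-1080 line run in the same batch and compound series as the NT line, viability after 48 h at 37 °C was determined by CellTiter-Glo luminescence and expressed as % activity.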
TGFb inhibitor – qHTS for Inhibitors of TGF-b; AID 588855, 2011; 1.2% of 410,000 active; HepG2 CAGA-GFP TGF-b/SMAD3 reporter, GFP fluorescence, 18 h; TGF-beta stimulated, 500 pg/mL final; Potency, µM (highest dose often 46.1 µM), for inactives: top-dose activity, negative = inhibition, actives largely listed as inhibitors; note: potency is the fitted concentration of half-maximal effect; % is set by controls: 0 for no effect and ±100 for the full control effect; nearly all actives have a fitted effect of over 65% in size
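Using HEPG2 CAGA-GFP reporter cells at 1000 cells/well, we pinned test compounds, stimulated with recombinant TGF-beta (500 pg/mL final) and measured total well GFP after 18 h.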
IL-1B inflam inh – qHTS for Inhibitors of Inflammasome Signaling: IL-1-beta AlphaLISA Primary Screen | activity change, % at 57.5 µM | THP-1 LPS/ATP IL-1B secretion, AlphaLISA, 16 h; stronger effect = lower value | 4.7% of 360,000 active | AID 743279, 2014; in the data active = activity change below about -50%; inconclusive = mostly about -30% to -49%; note: % is set by controls: 0 for no effect and ±100 for the full control effect
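Secreted IL-1B measured by AlphaLISA bead assay after 16 h compound exposure of THP-1 cells; compounds (final up to 57.5 uM) added 1 h before LPS (250 ng/mL) and ATP (1.25 mM) stimulation; lower signal means less secretion.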
The depositor's hits bear a star; ? = inconclusive; . = not tested or not shown. Unless noted, calls come from the whole dose curve; as a rule, active = well fitted curve in the direction sought with a large enough effect; inconclusive = small, poorly fitted or top-dose-only effect, or another doubt; inactive = no such curve, though single readings can be large; an effect the other way counts as inactive or inconclusive.

SMILES	HT1080NT lethal	HepG2 tox	Giardia killer	HT1080 IDH1KD tx	TGFb inhibitor	IL-1B inflam inh
COCCCNC(=O)CCn1c(=O)c2ccccc2n(CC(=O)Nc2ccccc2C)c1=O	12%	12%	-3	17%	?	34
COC(=O)Cc1ccc(OC2(C)CCN(Cc3ccccc3OC(F)F)C2)cc1 (stereo unspecified)	0%	-6%	.	0%	?	-54*
COc1cc2cc(CN(CCc3cccc(C)c3)C(=S)NCCCN(C)C)c(=O)[nH]c2cc1OC	-14%	-103%	14	0%	?	?
CC(C)NC(=O)c1c(O)c2ccccc2[nH]c1=O	?	3%	3	3.2µM*	-1%	?
O=C(N/N=C/c1ccccc1)c1ccc(CN2C(=O)c3cccc4cccc2c34)cc1	21µM*	-27%	-16	?	0%	17
Cc1cccc(-c2cc(C(=O)Nc3ccncc3)c3ccccc3n2)c1	?	-7%	-18	?	-19%	?
O=C(c1cccs1)N1CCN=C1SCc1ccc(Cl)cc1	20%	-5%	-6	0%	-12%	40
Cc1cc(-c2ccc(S(=O)(=O)Nc3ccc(Cl)cc3)cc2)on1	.	-41%	.	.	-9%	.
CCOC(=O)c1ccc2c(c1)n(CCO)c(C)[n+]2CC	6%	2%	-17	8%	-13%	5
Cc1ccc(C(=O)O/N=C(\N)Cc2cccs2)cc1[N+](=O)[O-]	-4%	-5%	13	6%	-1%	6
Cc1ccc(C)c(NC(=O)NCCN2CCCCC2)c1	11%	1%	-19	13%	-7%	-7
O=C(c1c[nH]c(C(=O)C(Cl)(Cl)Cl)c1)c1c(F)cccc1F	?	-2%	2	-25%	-13%	-99*
O=C(CCNC(=O)c1ccc(Br)cc1)Nc1ccccc1N1CCCCC1	-13%	0%	0	-19%	3%	-80*
O=C(Nc1ccc(N2CCN(C(=O)c3ccco3)CC2)c(Cl)c1)c1cccs1	?	-35%	-6	-28%	4%	-63*
Cc1ccc(-c2nn(-c3ccccc3)cc2C(=O)NCC(c2cccs2)N2CCOCC2)cc1 (stereo unspecified)	-6%	-16%	12	-1%	11%	?
CCCCC(=O)NC(c1ccccc1Cl)c1c(O)ccc2ccccc12 (stereo unspecified)	?	-14%	3	?	?	-89*
CC1(C)CC[C@]2(C(=O)O)CC[C@]3(C)C(=CC[C@@H]4[C@@]5(C)CC[C@H](O[C@@H]6O[C@H](C(=O)O)[C@@H](O)[C@H](O[C@@H]7OC[C@H](O)[C@H](O)[C@H]7O)[C@H]6O)C(C)(C)[C@@H]5CC[C@]43C)[C@@H]2C1	18µM*	3.5µM*	-14	?	3.2µM*	-110*
Cc1ccc(S(=O)(=O)N2[C@@H](c3ccccc3)C(C(=O)O)=CC[C@H]2c2ccc(C(C)C)cc2)cc1	-9%	-31%	-11	0%	16µM*	21
CCN(CC)CCNCc1cc(Cl)ccc1OCc1ccccc1F	23µM*	-32%	2	?	-1%	-90*
COc1cccc(CN2CCC2(C)C(=O)Nc2cccc3cccnc23)c1OC (stereo unspecified)	?	-57%	.	?	11µM*	-1
Cc1ccc(NS(=O)(=O)c2cc(NC(=O)c3ccc4c(c3)NC(=O)CS4)ccc2C)c(C)c1	?	-3%	-29	?	?	-115*
Cc1cc(C)cc(NC(=O)CN2CCN(CCN=CC3=C(O)CC(c4ccc(Cl)cc4)CC3=O)CC2)c1 (stereo unspecified)	-10%	-9%	3	-3%	-1%	-8
O=S(=O)(NC1=NCCCCC1)c1ccc2sc(NS(=O)(=O)c3ccc4ccccc4c3)nc2c1	-18%	-41%	0	-22%	?	-54*
CCC(=O)Nc1nc2ccc(NC(=O)c3cc(OC)c(OC)c(OC)c3)cc2s1	-26%	-19%	-12	-16%	37%	-52*
CCOC(=O)C1CCCN(C(=O)CCNS(=O)(=O)c2ccc(Br)cc2)C1 (stereo unspecified)	-5%	-23%	-4	-3%	7%	-20
SMILES	HT1080NT lethal	HepG2 tox	Giardia killer	HT1080 IDH1KD tx	TGFb inhibitor	IL-1B inflam inh
Cc1ccc(S(=O)(=O)NCCNC(=O)CN2CCCC2)cc1	15%	0%	-5	4%	-34%	1
COc1ccc(C(=O)CSc2nnc(-c3cc4ccccc4cc3O)n2Cc2ccco2)cc1	?	-54%	-13	?	?	-67*
Cc1ccc(-c2nnc(Nc3ccc(C(N)=O)cc3)c3ccccc23)cc1S(=O)(=O)N1CCCCC1	.	-14%	.	.	-7%	.
CCC1CCC(N2CCN(c3ccc([N+](=O)[O-])cc3)CC2)CC1 (stereo unspecified)	-29%	-10%	-10	?	0%	-60*
CC(C)(C)OC(=O)NCCCC[C@H](NC(=O)c1[nH]cnc1C(=O)Nc1ccc(CNC(=O)OC(C)(C)C)cc1)C(=O)OC(C)(C)C	?	-4%	-3	?	-25%	0
O=c1c2ccccc2sn1-c1cc(S(=O)(=O)N2CCOCC2)ccc1N1CCCC1	?	-9%	14	?	-27%	-107*
O=c1cccccc1NCc1ccccc1	2%	-7%	-5	0%	-13%	0
CC(C)(C)N(Cc1ccc2c(c1)OCO2)C(=O)/C=C\S(=O)c1ccccc1 (stereo unspecified)	-26%	18µM*	-17	13µM*	11µM*	-61*
N#Cc1ccc(NC2c3ccccc3CC2O)cc1 (stereo unspecified)	-2%	0%	12	-17%	-11%	30
Cc1ccccc1C(=O)Nc1ccc(C(=O)N/N=C/c2ccc(O)cc2)cc1	8.2µM*	-29%	-9	?	6%	-99*
COc1cccc(/C=N/NC(=O)c2nc(-c3ccccc3)cc(-c3ccccc3)n2)c1	-1%	24%	-11	-2%	-8%	?
C=CCn1c(C)cc(-c2csc(NC)n2)c1C	?	0%	0	-14%	-7%	-96*
CCOc1ccc(N=c2scc(-c3ccccc3)n2CCO)cc1	?	-25%	6	-17%	?	-66*
O=C(CN1CCOCC1)NCc1ccccc1Cl	-1%	-7%	5	7%	-6%	3
COc1ccc(-c2cc(N)n(S(=O)(=O)c3ccc(C)cc3)n2)c(OC)c1	-3%	-23%	18	-3%	-9%	16
